The panel holds about 83,000 compounds, 20% with a hit somewhere; the sample as a whole holds those more often.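 Method: cells in 96-well plates; compound added at one concentration; 48 h incubation; percent growth measured; values under 10 scored active.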 A number with no mark means an inactive call. The source made the active and inactive calls.
Legend:
Test in all cases: NCI-60 one-dose screen, 48 h (100 = growth as untreated, 0 = no growth, -100 = all killed)
Conditions in all cases: 10 µM unless noted
[1] = tested on: T-47D breast
[2] = tested on: BT-549 breast
[3] = tested on: MDA-MB-435 melanoma
[4] = tested on: SW-620 colon
[5] = tested on: MCF7 breast
[6] = tested on: HCT-116 colon
[7] = tested on: HCC-2998 colon
[8] = tested on: KM12 colon

Compound: CC(=O)c1cc(C(=O)N2c3ccccc3Sc3ccccc32)n2c1ccc1ccccc12
- growth [1]: 75.5%
- growth [2]: 52.6%
- growth [3]: 3.08% (active)
- growth [4]: 41.6%
- growth [5]: 30.5%
- growth [6]: 25.6%
- growth [7]: 87.8%
- growth [8]: 44.6%

Compound: CN(C)CCNc1ccc2ncc(C#Cc3cncc(C(=O)Nc4ccc(CN5CCN(C)CC5)c(C(F)(F)F)c4)c3)n2n1
- growth [1]: 78.7%
- growth [2]: -8.5% (active)
- growth [3]: 40.5%
- growth [4]: -6.29% (active)
- growth [5]: -51.9% (active)
- growth [6]: 5.01% (active)
- growth [7]: -25.9% (active)
- growth [8]: -8.42% (active)

Compound: NS(=O)(=O)c1cccc(Nc2nc(SCC(=O)c3ccc(Cl)cc3)nc3c2CCC3)c1
- growth [1]: 90.4%
- growth [2]: 84.7%
- growth [3]: 99.2%
- growth [4]: 102%
- growth [5]: 82.9%
- growth [6]: 95.7%
- growth [7]: 107%
- growth [8]: 105%

Compound: NS(=O)(=O)c1ccc(CCn2c(-c3ccc(C(=O)O)cc3)nc(-c3ccccc3)c2-c2ccccc2)cc1
- growth [1]: 104%
- growth [2]: 104%
- growth [3]: 98.8%
- growth [4]: 98.6%
- growth [5]: 93.6%
- growth [6]: 101%
- growth [7]: 108%
- growth [8]: 107%

Compound: O=C(CSc1nnc(-c2ccc(Cl)cc2)n1-c1ccccc1)Nc1cccc(F)c1
- growth [1]: 3.95% (active)
- growth [2]: 50.4%
- growth [3]: 49.6%
- growth [4]: 30.9%
- growth [5]: 39%
- growth [6]: -13.8% (active)
- growth [7]: 59.7%
- growth [8]: 53.3%

Compound: CCOC(=O)Nc1ccc2c(ccn2C(=O)c2cccc(F)c2)c1
- growth [1]: 45.2%
- growth [2]: 26.1%
- growth [3]: -45.4% (active)
- growth [4]: 26.3%
- growth [5]: 26%
- growth [6]: 25.6%
- growth [7]: 43.8%
- growth [8]: 24.6%

Compound: CC(=O)OC[C@@]12Oc3c(cccc3-c3ccc(O)c4c3O[C@]3(COC(C)=O)C(=C4O)C(=O)C[C@H](C)[C@@H]3OC(C)=O)C(O)=C1C(=O)C[C@H](C)[C@@H]2OC(C)=O
- growth [1]: 4.37% (active)
- growth [2]: -1.88% (active)
- growth [3]: 13%
- growth [4]: 17.8%
- growth [5]: 5.84% (active)
- growth [6]: 10.8%
- growth [7]: 23.7%
- growth [8]: 8.74% (active)

Compound: C#C[C@]1(O)CC[C@H]2[C@@H]3CC=C4c5sc(Nc6ncccc6C)nc5CC[C@]4(C)[C@H]3CC[C@@]21C
- growth [1]: 29.2%
- growth [2]: -1.46% (active)
- growth [3]: -39.3% (active)
- growth [4]: -40.9% (active)
- growth [5]: -48.8% (active)
- growth [6]: 7.15% (active)
- growth [7]: 28.8%
- growth [8]: 3.23% (active)

Compound: N#C/C(=C\c1ccc(-c2ccc(Cl)cc2)o1)C(=O)Nc1ncc(Cc2ccc(Br)cc2)s1
- growth [1]: 18.7%
- growth [2]: 24.7%
- growth [3]: 11.3%
- growth [4]: -40% (active)
- growth [5]: 30.5%
- growth [6]: -33% (active)
- growth [7]: 62.4%
- growth [8]: 9.51% (active)

Compound: O=C(CCl)Nc1ccc(NC(=O)c2cc(Cl)ccc2O)c(Cl)c1
- growth [1]: 81.3%
- growth [2]: 65.8%
- growth [3]: 66%
- growth [4]: 35.2%
- growth [5]: 29.1%
- growth [6]: 39%
- growth [7]: 105%
- growth [8]: 75.8%

Compound: CCN(CC)CCOc1ccc(C(=C(C)c2ccc(OC)cc2)c2ccc(OCCN(CC)CC)cc2)cc1
- growth [1]: -45.7% (active)
- growth [2]: 47.9%
- growth [3]: -71.5% (active)
- growth [4]: -35.7% (active)
- growth [5]: -64.5% (active)
- growth [6]: 0.525% (active)
- growth [7]: 3.44% (active)
- growth [8]: 14.7%

Compound: NC(N)=NS(=O)(=O)c1ccc(N=Nc2c(N)nn(-c3ccc([N+](=O)[O-])cc3[N+](=O)[O-])c2N)cc1
- growth [1]: 104%
- growth [2]: 123%
- growth [3]: 103%
- growth [4]: 101%
- growth [5]: 96.2%
- growth [6]: 101%
- growth [7]: 113%
- growth [8]: 101%

Compound: COc1cc2oc(-c3cccc(NC(=O)[C@@H](N)C(C)C)c3)cc(=O)c2c(OC)c1OC
- growth [1]: 87.3%
- growth [2]: 104%
- growth [3]: 109%
- growth [4]: 105%
- growth [5]: 92.9%
- growth [6]: 98.6%
- growth [7]: 109%
- growth [8]: 101%

Compound: Cc1ccc(NC(=O)Nc2nc3ccc([N+](=O)[O-])cc3s2)cc1
- growth [1]: -22.3% (active)
- growth [2]: -9.82% (active)
- growth [3]: -7.46% (active)
- growth [4]: 8.56% (active)
- growth [5]: 2.35% (active)
- growth [6]: 1.1% (active)
- growth [7]: 6.19% (active)
- growth [8]: -3.91% (active)

Compound: COc1cc(/C=N\NC(=O)c2ccc3nc(-c4ccc(Br)cc4)[nH]c3c2)cc(OC)c1OC
- growth [1]: 9.41% (active)
- growth [2]: 38%
- growth [3]: 52.5%
- growth [4]: 79.1%
- growth [5]: 6.5% (active)
- growth [6]: 18%
- growth [7]: 73.1%
- growth [8]: 47.1%
